Our source for the B-score of Tl+ flux slope (higher = more flux/activation; lower = inhibition) values is PubChem BioAssay AID1456 (Vanderbilt High Throughput Screening Facility, 2008).

Out of some 190,000 compounds screened, about 4,100 (2.2%) were called active. The list comes from a sample in which actives are over-represented; it also holds similar structures and randomly drawn compounds. A number with no mark means an inactive call.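 The calls were made as follows: active = thallium flux slope and its plate-corrected score both differing from the plate sample mean at a set confidence after two filtering rounds, in either direction; inactive = the rest.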

Sequence of Solute carrier family 12 member 5 (Homo sapiens) (Q9H2X9 whole entry, looked up): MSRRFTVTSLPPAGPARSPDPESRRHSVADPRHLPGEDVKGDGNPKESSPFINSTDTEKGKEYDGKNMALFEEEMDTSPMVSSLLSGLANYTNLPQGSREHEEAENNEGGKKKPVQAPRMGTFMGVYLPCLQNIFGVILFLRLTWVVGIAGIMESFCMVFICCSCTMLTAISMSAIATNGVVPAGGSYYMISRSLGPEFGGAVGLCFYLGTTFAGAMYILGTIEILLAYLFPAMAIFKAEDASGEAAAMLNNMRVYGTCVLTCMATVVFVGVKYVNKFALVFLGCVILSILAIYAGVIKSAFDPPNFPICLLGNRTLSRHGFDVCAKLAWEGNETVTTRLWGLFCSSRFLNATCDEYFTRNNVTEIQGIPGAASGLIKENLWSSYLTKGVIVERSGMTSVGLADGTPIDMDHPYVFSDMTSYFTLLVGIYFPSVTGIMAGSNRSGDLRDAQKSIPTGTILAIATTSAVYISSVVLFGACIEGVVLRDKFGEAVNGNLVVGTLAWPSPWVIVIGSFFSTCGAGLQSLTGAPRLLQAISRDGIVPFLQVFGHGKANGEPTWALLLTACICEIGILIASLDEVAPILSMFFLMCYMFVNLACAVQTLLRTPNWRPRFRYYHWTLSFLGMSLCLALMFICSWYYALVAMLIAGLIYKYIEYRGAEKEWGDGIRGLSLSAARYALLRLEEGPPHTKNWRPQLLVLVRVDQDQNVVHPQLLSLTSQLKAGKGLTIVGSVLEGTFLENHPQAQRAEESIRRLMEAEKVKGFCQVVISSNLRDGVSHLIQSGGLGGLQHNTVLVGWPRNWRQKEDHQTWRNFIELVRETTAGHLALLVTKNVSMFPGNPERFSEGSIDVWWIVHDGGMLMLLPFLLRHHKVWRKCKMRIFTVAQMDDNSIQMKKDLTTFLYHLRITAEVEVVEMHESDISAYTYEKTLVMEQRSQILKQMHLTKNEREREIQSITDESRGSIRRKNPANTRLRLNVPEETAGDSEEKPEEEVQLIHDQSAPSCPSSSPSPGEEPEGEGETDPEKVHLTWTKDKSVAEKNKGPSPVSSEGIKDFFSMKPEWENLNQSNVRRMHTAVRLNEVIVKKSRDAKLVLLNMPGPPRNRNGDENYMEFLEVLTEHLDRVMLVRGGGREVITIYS

This assay concerns the target Solute carrier family 12 member 5 (Homo sapiens) (UniProt Q9H2X9). Kind of assay: modulation of human KCC2 ion transport – cell-based, HEK293 KCC2, FluoZin-2 fluorescence, MLSMR, primary screen (AID 1456).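 Also: slope of fluorescence scaled to starting intensity during 10 to 20 s after thallium.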 The note with it: KCC2 cells, thallium flux FluoZin-2 fluorescence; at 10 µM.
For the compound `CCc1nnc(NC(=O)CSc2nc3c(c(=O)n2-c2ccccc2OC)SCC3)s1`, the B-score of Tl+ flux slope (higher = more flux/activation; lower = inhibition) is -2.34.
The same measure for `CN(C)S(=O)(=O)c1cccc(NC(=S)N/N=C/C(=O)c2ccccc2)c1`: 6.68 (active); for `CC(C)(C)Cc1nnc(NC(=O)c2cc(-c3ccccc3)nc3ccccc23)s1`: 0.0714.
On to `COc1ccc(CCNC(=O)CSc2nc3[nH]ncc3c(=O)n2-c2cccc(C(F)(F)F)c2)cc1OC`, for which the B-score of Tl+ flux slope (higher = more flux/activation; lower = inhibition) is 1.1.
The same measure for `COc1ccc(Cl)cc1C(=O)NNC(=S)NC1CCCC1`: 0.52.
Consider `CC(C)C[C@H](CO)Nc1nc(N(C)c2cccc(Cl)c2)c2ncn(C(C)C)c2n1`, for which the B-score of Tl+ flux slope (higher = more flux/activation; lower = inhibition) was -0.662.
The same measure for `Cc1cc(OCCCCOc2ccc(C#N)cc2)ccc1[N+](=O)[O-]`: 2.16; for `N#CCc1ccc(OC(=O)c2cccnc2)cc1`: 0.815.
The same measure for `COc1ccc(S(=O)(=O)N(CC(=O)N/N=C/c2ccccc2C(=O)O)c2ccccc2OC)cc1`: 0.515.
The figure for `O=C(NNS(=O)(=O)c1ccccc1C(F)(F)F)c1cc2ncc(C(F)(F)F)cc2s1` is -0.726; for `Fc1ccc2nc(-c3ccccc3)nc(SCc3nnc(-c4ccccc4)o3)c2c1` it is 41.8 (active); for `O=C(Nn1c(SCc2ccc([N+](=O)[O-])cc2)nc2ccccc2c1=O)c1ccc(F)cc1` it is 0.0971.
In the case of `Cn1c(=O)c2c(ncn2CCc2ccccc2)n(C)c1=O`, the B-score of Tl+ flux slope (higher = more flux/activation; lower = inhibition) was -0.25.
The figure for `CCCc1nc2c(c(=O)c3ccccc3n2C)c(=O)n1-c1cc(C)cc(C)c1` is -2.43.
`CCOC(=O)C1CCN(C(=O)Nc2cccc(OC)c2)CC1`: the B-score of Tl+ flux slope (higher = more flux/activation; lower = inhibition) was 0.26.
For `S=c1[nH]nc(-c2cccs2)n1/N=C/c1cccs1`, the B-score of Tl+ flux slope (higher = more flux/activation; lower = inhibition) was 8.64.
The figure for `Cc1cc(C)cc(NC(=O)Cn2cnc3c(nnn3Cc3ccc(F)cc3)c2=O)c1` is 0.19; for `O=C(Nc1ccc(S(=O)(=O)Nc2nccs2)cc1)c1cc(-c2ccncc2)nc2ccccc12` it is -0.477; for `O=C(COc1ccccc1)NCc1ccc2c(c1)OCO2` it is -0.24.
The figure for `CCOc1ccc(NC(=O)CN(C)CC(=O)NC(C)c2ccccc2)cc1OCC` (centres undefined) is -0.692; for `Cc1ccc2c(c1)nnc1nnc(SCC(=O)O)n12` it is -0.0291.
With `CC(C)CN(CC(C)C)CC(O)CN(c1ccccc1)S(=O)(=O)c1ccccc1[N+](=O)[O-]` (centres undefined), the B-score of Tl+ flux slope (higher = more flux/activation; lower = inhibition) was -2.39.
The figure for `CCC(C)NC(=O)CN(C1CCCCC1)S(C)(=O)=O` (centres undefined) is 0.0328; for `O=C1CCCCC1C(=O)c1ccccc1` (centres undefined) it is 0.304.
The same measure for `O=[N+]([O-])c1c(NCCO)cc(Sc2nc3ccccc3s2)c2nonc12`: 5.33 (active).
The figure for `COC(=O)c1ccc(S(=O)(=O)NCc2ccccc2)n1C` is -0.343.
In the case of `Cn1c(CCC(=O)Nc2ccccc2F)nnc1SCC(=O)Nc1ccccc1Cl`, the B-score of Tl+ flux slope (higher = more flux/activation; lower = inhibition) is -0.846.
The figure for `c1cncc(-c2nnc3n2C2(CCCCC2)Cc2ccccc2-3)c1` is 4.46 (active).
The figure for `Cc1cccc(C(=O)OCC(=O)NCC(C)C)c1O` is -0.558; for `O=C(COC(=O)c1ccccc1SCC(=O)NC1CCCCC1)NC1CCCCC1` it is 0.427; for `O=C(Nc1nnc(-c2ccccc2)o1)c1cc(-c2cccs2)nc2ccccc12` it is 99.4 (active).
For `N=c1oc2ccccc2cc1C(=O)N/N=C/c1ccccc1`, the B-score of Tl+ flux slope (higher = more flux/activation; lower = inhibition) was -3.75 (active).
The figure for `Cc1cc(N)n(-c2ccc(S(=O)(=O)N3CCCC3)cc2[N+](=O)[O-])n1` is -0.0325; for `Cc1nn(C)c(C(=O)NNC(=S)NC2CCCCC2)c1Cl` it is -0.0757.
The same measure for `CCCNc1c(N)c(=O)c1=O`: 0.441.
With `O=C1COc2ccc(C(=O)COC(=O)c3cccnc3Cl)cc2N1`, the B-score of Tl+ flux slope (higher = more flux/activation; lower = inhibition) was -0.384.
`Cc1cc(C(=O)NNC(=S)Nc2ccccc2C)cs1`: the B-score of Tl+ flux slope (higher = more flux/activation; lower = inhibition) was 4.58 (active).
The same measure for `COCCCNC(=O)CSc1nc2ccc(N3CCOCC3)cc2c(=O)n1CCc1ccccc1`: 2.34.
The same measure for `O=C(O)c1ccccc1C(=O)Nc1ccccc1[N+](=O)[O-]`: -0.0678; for `CCOC(=O)C(=Cc1ccccc1OC)C(=O)OCC`: -0.438; for `O=c1[nH]nc(CSCc2ccccc2Cl)[nH]1`: 1.48.
The same measure for `N#Cc1ccc(C(=O)Nc2nc(-c3cccs3)c(C(=O)C(F)(F)F)s2)cc1`: -2.57 (active).
Regarding `O=C(O)c1ccc(NC(=O)c2cn(-c3ccccc3)nc2-c2ccc(Cl)cc2)cc1`, the B-score of Tl+ flux slope (higher = more flux/activation; lower = inhibition) was -0.953.
The figure for `Cc1nc2ccccc2n1CC(=O)N/N=C/c1cccnc1` is 0.307; for `COc1ccc(-c2cn(-c3ccc(OC)cc3)c(=S)[nH]2)cc1` it is 8.53 (active).
The same measure for `Cc1ccccc1-c1nc(C#N)c(NCc2ccco2)o1`: -0.237.
The figure for `CCOC(=O)C(C)n1cnc2sc(C)c(C)c2c1=O` (centres undefined) is 0.498.
Consider `Fc1ccc(COc2ccc(-c3nnco3)cc2)cc1`, for which the B-score of Tl+ flux slope (higher = more flux/activation; lower = inhibition) is -1.14.
In the case of `O=C1NC(c2cccc(Cl)c2)Nc2ccccc21` (centres undefined), the B-score of Tl+ flux slope (higher = more flux/activation; lower = inhibition) was 0.445.
